Experimental data published in PubChem BioAssay (Tox21).
Results filed as inconclusive are left out. Entries that show only a call come without a potency. A number with no mark means an inactive call. The source made the active and inactive calls. The call rests on the fitted dose curve; in most records, active means well fitted cell-killing curve with a large enough effect in the repeat runs; inconclusive means weak or mixed curves, or effect the other way; inactive means flat fitted curve, though single readings scatter.

Key:
[1] = cAMP Responsive Elements (CRE) small molecule antagonists, cell-based qHTS assay: qHTS cell viability counter screen (AID 2060913); settings: CRE-bla HEK293T viability, CellTiter-Glo luminescence, 5 h; series mostly up to 92.4 µM; further: nearly all actives have a fitted effect of over 40% in size; further: potency means the concentration at half of the fitted maximal effect
In short: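 Steps: cells plated and held 18 hrs at 37 C/5% CO2; compounds and NKH477 (0.25 uM final) added; 3 hrs incubation; reporter substrate read; CellTiter-Glo added to measure cytotoxicity by luminescence.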

[2] = cAMP Responsive Elements (CRE) small molecule agonists, cell-based qHTS assay: qHTS cell viability counter screen (AID 2060914); settings: CRE-bla HEK293T viability, CellTiter-Glo luminescence, 5 h; series mostly up to 92.4 µM; further: nearly all actives have a fitted effect of over 50% in size
In short: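 Cytotoxicity was measured as ATP luminescence (CellTiter-Glo, 30 min at room temperature) in the same wells as the CRE-bla FRET read-out. HEK293T CRE-bla cells had 3 h compound exposure at 37C/5% CO2.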

SMILES	Potency [1]	Potency [2]	viability change, negative = cytotoxic [1]	activity change, negative = cytotoxicity [2]
ClC1(Cl)C2(Cl)C3(Cl)C4(Cl)C(Cl)(Cl)C5(Cl)C3(Cl)C1(Cl)C5(Cl)C24Cl (configuration not stated)	inactive	inactive		
CN(C)c1ccc(N)cc1	inactive	inactive		
Cc1cc(OC(=O)N(C)C)nn1C(=O)N(C)C	inactive	inactive		
CCNC(=O)NC(=O)/C(C#N)=N/OC	inactive	inactive		
CCCCCCCCCCCOC(=O)c1ccccc1C(=O)OCCCCCCCCCCC	inactive	inactive		
O=C(Cl)C(Cl)(Cl)Cl	inactive	inactive		
O=P(O)(Oc1ccccc1)Oc1ccccc1	inactive	inactive		
C1CC2OC2CC1C1CO1 (configuration not stated)	inactive	inactive		
CN1CCN(C(=O)O[C@H]2c3nccnc3C(=O)N2c2ccc(Cl)cn2)CC1	inactive	inactive		
CC(C)(C)C(=O)CCl	inactive	inactive		
CC(C)N(CCC(C(N)=O)(c1ccccc1)c1ccccn1)C(C)C (configuration not stated)	inactive	inactive		
CCC(C)(C)c1cc(-n2nc3ccccc3n2)c(O)c(C(C)(C)CC)c1	inactive	inactive		
CCC/C=N/O	inactive	inactive		
C=CC(C)=O	inactive	inactive		
COc1cc(OC)nc(NC(=O)NS(=O)(=O)c2ncccc2OCC(F)(F)F)n1	inactive	inactive		
CC(=O)C(Cl)(Cl)Cl	26.4 µM (active)	inactive		
CCCCN(CCCC)C(=S)S	inactive	inactive		
C=CC(=O)NCNC(=O)C=C	inactive	inactive		
CCCBr	inactive	inactive		

SMILES	Potency [1]	Potency [2]	viability change, negative = cytotoxic [1]	activity change, negative = cytotoxicity [2]
CN(C)C(=O)Nc1ccc(Cl)cc1	inactive	inactive		
CC(=O)[O-].CC(=O)[O-].O.O.O.[Pb+2]	inactive	inactive		
CC(=O)C=C(C)C	inactive	inactive		
N#CCCSCCC#N	inactive	inactive		
COc1cnc(OC)n2nc(NS(=O)(=O)c3c(OCC(F)F)cccc3C(F)(F)F)nc12	inactive	inactive		
C[N+](C)=CCl	inactive	inactive		
COCCOCCO	inactive	inactive		
CC(C)=C[C@@H]1[C@@H](C(=O)OCc2coc(Cc3ccccc3)c2)C1(C)C	inactive	inactive		
ClCC(Cl)Cl	inactive	inactive		
O=C(CCCCl)c1ccc(F)cc1	inactive	inactive		
CCOP(=S)(OCC)O/N=C(\C#N)c1ccccc1	inactive	inactive		
O=C1OC(=O)C2C1C1(Cl)C(Cl)=C(Cl)C2(Cl)C1(Cl)Cl (configuration not stated)	inactive	inactive		
C=CCc1ccc(OC(=O)Cc2ccccc2)c(OC)c1	inactive	inactive		
C[C@]12CC[C@H]3[C@@H](CC[C@@]45O[C@@H]4C(O)=C(C#N)C[C@]35C)[C@@H]1CC[C@@H]2O	inactive	inactive		
CC1C(=O)C[C@]2(C(C)C)C[C@H]12 (some centres not stated)	inactive	inactive		
COC1=CC(=O)O[C@@H](/C=C/c2ccccc2)C1	inactive	inactive		
CN(C1CCCCC1)C1CCCCC1	inactive	inactive		
O=C(O)Cc1ccccc1	inactive	inactive		
CN(N=O)c1ccccc1	inactive	inactive		

SMILES	Potency [1]	Potency [2]	viability change, negative = cytotoxic [1]	activity change, negative = cytotoxicity [2]
COc1cc(CCN)cc(OC)c1OC	inactive	inactive		
COC12CC[C@@]3(C[C@@H]1C(C)(O)C(C)(C)C)[C@H]1Cc4ccc(O)c5c4[C@@]3(CCN1CC1CC1)[C@H]2O5 (some centres not stated)	60.7 µM (active)	inactive		
CC(Oc1cccc(Cl)c1)C(=O)O (configuration not stated)	inactive	inactive		
Clc1cnc(Oc2ccc(Oc3ncc(Cl)cc3Cl)cc2)c(Cl)c1	inactive	inactive		
N#Cc1ccccc1Cl	inactive	inactive		
O=C(O)c1cc[c]([Hg][Cl])cc1	inactive	inactive		
O=[N+]([O-])c1ccc([As](=O)(O)O)cc1	inactive	inactive		
CCCCOC(C)=O	inactive	inactive		
CC(C)Nc1nc(Cl)nc(NC(C)C)n1	inactive	inactive		
[Cl-].[Cl-].[Cl-].[Yb+3]	inactive	inactive		
c1ccc2c(c1)oc1ccccc12	inactive	inactive		
N#Cc1ccncc1	inactive	inactive		
CN[C@@H](C)[C@H](O)c1ccccc1	inactive	inactive		
CC(C)OS(C)(=O)=O	inactive	inactive		
CC(=O)[O-].CC(=O)[O-].CC(=O)[O-].[Sb+3]			0.272% [at 3.27 µM]	-8.91% [at 3.27 µM]
CN(C)C(=O)Nc1cccc(OC(=O)NC(C)(C)C)c1	inactive	inactive		
COc1cc(CC(C)N)cc2c1OCO2 (configuration not stated)	inactive	inactive		
O=C1CN=C(c2ccccc2)c2cc([N+](=O)[O-])ccc2N1	inactive	inactive		
